Experimental data as given in PubChem BioAssay (Tox21).
Inconclusive results are not listed. Calls of active or inactive are those of the source. Unless noted, calls come from the whole dose curve; as a rule, active = well fitted curve in the direction sought with a large enough effect in the repeat runs; inconclusive = weak or mixed curves; inactive = no such curve, though single readings can be large; an effect the other way counts as inactive or inconclusive.

Legend:
[1] = qHTS assay to identify small molecule agonists of the endoplasmic reticulum stress response signaling pathway (AID 1159516; active = well fitted activation curve with a large enough effect in the signal ratio in the repeat runs, not every such curve was filed as active; the % refers to the signal ratio; note: % is set by controls: 0 for no effect and ±100 for the full control effect)
In short: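 Tox21 10K library screened in quantitative HTS format on ESRE-bla HeLa cells, a beta-lactamase reporter under ER stress response element control; 5 hr treatment, FRET read.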

[2] = qHTS assay to identify small molecule agonists of the endoplasmic reticulum stress response signaling pathway - cell viability counter screen (AID 1159517; calls by dose curve; note: series mostly up to about 61 µM; % is set by controls: 0 for no effect and ±100 for the full control effect; nearly all actives have a fitted effect of over 50% in size)
In short: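 HeLa cells carrying an ESRE-driven beta-lactamase reporter receive compound for 5 hr at 37 C. Cell viability is then gauged with CellTiter-Glo by luminescence, 30 min at room temperature.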

[3] = qHTS assay to identify small molecule antagonists of the retinoid-related orphan receptor gamma (ROR-gamma) signaling pathway - cell viability counter screen (AID 1159520); note: nearly all actives have a fitted effect of over 50% in size; note: potency is the fitted concentration of half-maximal effect
In short: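 Cytotoxicity was read from cellular ATP (CellTiter-Glo luminescence) after 16 hr at 37 C with 1 uM doxycycline induction. The inducer was added 2 hr after compound transfer to Tet-on ROR gamma CHO cells.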

[4] = qHTS assay to identify small molecule agonists of the AP-1 signaling pathway - cell viability counter screen (AID 1159525; calls by dose curve; note: nearly all actives have a fitted effect of over 55% in size)
In short: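 Luminescent ATP readout (Cell Titer Glo, 30 min RT), normalised to DMSO and tetra n-octyl ammonium bromide controls. Cells were ME-180 AP-1-bla in 0.5% dialyzed FBS Opti-MEM, with a 5 h, 37 °C compound exposure.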

[5] = qHTS assay to identify small molecule agonists of the AP-1 signaling pathway (AID 1159526; calls by dose curve; note: potency is the fitted concentration of half-maximal effect)
[6] = qHTS assay to identify small molecule antagonists of the retinoid acid receptor (RAR) signaling pathway - cell viability counter screen (AID 1159551); note: % is set by controls: 0 for no effect and ±100 for the full control effect; nearly all actives have a fitted effect of over 35% in size
In short: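 Cytotoxicity counter screen in C3RL4 cells: 6 h compound exposure with 1 uM retinol (final), viability from cellular ATP by luminescence.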

[7] = qHTS assay to identify small molecule antagonists of the retinoic acid receptor (RAR) signaling pathway (AID 1159552; note: nearly all actives have a fitted effect of over 50% in size; note: potency is the fitted concentration of half-maximal effect)
In short: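 Test chemicals and DMSO controls were pin-transferred onto C3RL4 cells a day after seeding; retinol (1 uM final) followed at once. Luminescent reporter output was quantified after 6 hr of co-incubation and 30 min with detection reagent.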

[8] = qHTS assay to identify small molecule antagonists of the estrogen related receptor (ERR) signaling pathway from Tox21 library - cell viability counter screen (AID 1224834); note: nearly all actives have a fitted effect of over 30% in size; note: potency is the fitted concentration of half-maximal effect
In short: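 Cytotoxicity of test substances is gauged in the same ERR cells used for the antagonist screen, after 17.5 h of compound treatment at 37 C, by CellTiter-Fluor fluorescence measured after 30 min.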

[9] = biological target: Luciferin 4-monooxygenase (Photinus pyralis) (UniProt P08659); test: qHTS assay to identify small molecule inhibitors of firefly luciferase (AID 1224835); note: nearly all actives have a fitted effect of over 25% in size; note: potency is the fitted concentration of half-maximal effect
Sequence of Luciferin 4-monooxygenase (Photinus pyralis) (P08659 whole entry, looked up): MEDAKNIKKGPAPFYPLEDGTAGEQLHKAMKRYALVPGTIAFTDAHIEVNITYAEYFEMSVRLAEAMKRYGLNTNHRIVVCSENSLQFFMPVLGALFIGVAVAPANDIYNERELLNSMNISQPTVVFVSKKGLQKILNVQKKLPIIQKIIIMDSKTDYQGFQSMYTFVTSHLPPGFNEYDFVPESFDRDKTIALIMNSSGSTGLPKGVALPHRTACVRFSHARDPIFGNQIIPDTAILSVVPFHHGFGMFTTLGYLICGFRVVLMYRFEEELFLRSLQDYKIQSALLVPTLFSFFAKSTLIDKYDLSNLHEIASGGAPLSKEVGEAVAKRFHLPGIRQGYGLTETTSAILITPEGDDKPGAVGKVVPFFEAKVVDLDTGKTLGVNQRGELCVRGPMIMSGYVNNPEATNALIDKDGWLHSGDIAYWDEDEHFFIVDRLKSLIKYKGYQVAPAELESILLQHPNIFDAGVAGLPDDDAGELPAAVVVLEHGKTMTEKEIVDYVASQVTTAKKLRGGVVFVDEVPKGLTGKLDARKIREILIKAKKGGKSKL
In short: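 Inhibition of purified Photinus luciferase is measured by luminescence. Substrate levels (D-luciferin, ATP) sit at their KM values. Each compound is tested in a concentration series.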

[10] = biological target: Nuclear receptor ROR-gamma (Homo sapiens) (UniProt P51449); test: qHTS assay to identify small molecule antagonists of the retinoid-related orphan receptor gamma (ROR-gamma) signaling pathway (AID 1159521; note: nearly all actives have a fitted effect of over 50% in size; note: potency is the fitted concentration of half-maximal effect)
In short: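 Test compounds were applied to Tet-on RORγ CHO cells 2 h ahead of doxycycline hyclate (1 uM final). Luciferase reporter activity was quantified by luminescence after 16 h at 37 C and 5% CO2.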

[11] = qHTS assay to identify small molecule agonists of the RXR signaling pathway - cell viability counter screen (AID 1159529); note: nearly all actives have a fitted effect of over 50% in size; note: potency is the fitted concentration of half-maximal effect
In short: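 Compounds dissolved in DMSO were pinned onto HEK 293T cells carrying a beta-lactamase reporter under RXR-alpha control and incubated 16 hr. Cytotoxicity was then quantified by CellTiter-Glo luminescence.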

[12] = qHTS assay to identify small molecule agonists of the retinoic acid receptor (RAR) signaling pathway (AID 1159553); note: % is set by controls: 0 for no effect and ±100 for the full control effect
In short: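 Agonist activity was scored in C3RL4 cells bearing a retinoic acid response element luciferase construct. Cells were treated with compounds for 6 hr at 37 C, and luciferase signal was measured as luminescence.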

[13] = qHTS assay to identify small molecule agonists of the constitutive androstane receptor (CAR) signaling pathway - cell viability counter screen (AID 1224836); note: nearly all actives have a fitted effect of over 45% in size; note: potency is the fitted concentration of half-maximal effect
In short: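 23 h treatment, 37 C, 5% CO2. Cell line: HepG2 stably expressing hCAR with a CYP2B6-2.2kb construct. Co-treatment: PK11195, 0.75 uM final. Read-out: CellTiter-Fluor fluorescence intensity.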

[14] = biological target: Retinoic acid receptor RXR-alpha (Homo sapiens) (UniProt P19793); test: qHTS assay to identify small molecule agonists of the RXR signaling pathway (AID 1159527; calls by dose curve; note: % is set by controls: 0 for no effect and ±100 for the full control effect; nearly all actives have a fitted effect of over 35% in size)
Sequence of Retinoic acid receptor RXR-alpha (Homo sapiens) (P19793 whole entry, looked up): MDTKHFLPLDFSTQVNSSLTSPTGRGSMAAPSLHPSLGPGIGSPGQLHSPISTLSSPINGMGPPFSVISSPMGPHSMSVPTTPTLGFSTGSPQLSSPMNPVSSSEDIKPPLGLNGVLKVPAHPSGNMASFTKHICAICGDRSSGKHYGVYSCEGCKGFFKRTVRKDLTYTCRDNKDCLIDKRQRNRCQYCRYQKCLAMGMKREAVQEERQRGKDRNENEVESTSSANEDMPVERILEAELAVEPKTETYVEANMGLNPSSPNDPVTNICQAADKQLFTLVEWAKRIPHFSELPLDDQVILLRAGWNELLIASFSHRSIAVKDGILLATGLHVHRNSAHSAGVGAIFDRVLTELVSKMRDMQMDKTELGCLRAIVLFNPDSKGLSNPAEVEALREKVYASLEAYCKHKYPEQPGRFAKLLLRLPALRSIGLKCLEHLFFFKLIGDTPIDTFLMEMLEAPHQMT
In short: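 Using 9-cis retinoic acid as the reference agonist, chemicals were tested in HEK 293T cells […] for 16 hr; substrate loading lasted 2 hr at room temperature.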

[15] = qHTS assay to identify small molecule antagonists of the estrogen related receptor (ERR) signaling pathway - cell viability counter screen (AID 1224818);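 note: series mostly up to about 46 µM; viability measured after 17.5 h of compound exposure; % is set by controls: 0 for no effect and ±100 for the full control effect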
In short: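 Cells carrying the ERR pathway reporter were seeded and incubated for 6 hours before compound addition. After a 17.5-hour exposure at 37 C, live-cell protease activity was measured by CellTiter-Fluor fluorescence following 30 minutes of incubation.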

[16] = qHTS assay to identify small molecule antagonists of the estrogen related receptor signaling pathway with the pleiotropic PPARgamma coactivator (PGC) cell viability counter screen (AID 1224822;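 note: series mostly up to about 46 µM; viability read after 17.5 h compound exposure; % is set by controls: 0 for no effect and ±100 for the full control effect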)
In short: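 Seed PGC/ERR cells (2,000/well); incubate 6 h at 37 C/5% CO2; pin-transfer compounds in DMSO; incubate 17.5 h at 37 C; add CellTiter-Fluor; after 30 min read fluorescence.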

CN(C)CCCN1c2ccccc2Sc2ccc(C(F)(F)F)cc21
inactive: Potency [1] | Potency [2] | Potency [3] | Potency [4] | Potency [6] | Potency [9]
active: Potency [5] 16.9 µM | Potency [7] 29.8 µM | Potency [8] 29.8 µM

CC1(C)C(=O)N(Br)C(=O)N1Br
inactive: Potency [1] | Potency [2] | Potency [3] | Potency [10] | Potency [4] | Potency [5] | Potency [11] | Potency [6] | Potency [7] | Potency [12] | Potency [8] | Potency [13]

c1cc(OCC2CO2)cc(OCC2CO2)c1 (configuration not stated)
inactive: Potency [1] | Potency [2] | Potency [3] | Potency [4] | Potency [6] | Potency [9] | Potency [13]
active: Potency [10] 48.2 µM | Potency [11] 48.6 µM | Potency [8] 60.6 µM

O=C1Nc2ccc(Cl)cc2[C@@](C#CC2CC2)(C(F)(F)F)O1
inactive: Potency [1] | Potency [2] | Potency [10] | Potency [6] | Potency [12] | Potency [9] | Potency [13]
active: Potency [3] 29.8 µM | Potency [7] 29.8 µM

O=C(O)CCCCCCC(=O)O
inactive: Potency [1] | Potency [2] | Potency [3] | Potency [10] | Potency [4] | Potency [5] | Potency [14] | Potency [11] | Potency [6] | Potency [8] | Potency [9] | Potency [13]

COc1cccc(CCc2ccccc2OCC(CN(C)C)OC(=O)CCC(=O)O)c1 (configuration not stated)
inactive: Potency [1] | Potency [2] | Potency [3] | Potency [4] | Potency [5] | Potency [11] | Potency [6] | Potency [9] | Potency [13]
active: Potency [10] 7.5 µM

CNC(=S)NN
active: Potency [10] 27.3 µM | Potency [7] 43.3 µM | Potency [8] 15.4 µM | Potency [13] 43.3 µM
inactive: Potency [1] | Potency [2] | Potency [3] | Potency [4] | Potency [6] | Potency [9]

CN(Cc1cc(Br)cc(Br)c1N)C1CCCCC1
inactive: Potency [1] | Potency [2] | Potency [3] | Potency [10] | Potency [12] | Potency [8] | Potency [13]

CCCCCCCCCCCC(=O)N(CC)CC
inactive: Potency [1] | Potency [2] | Potency [3] | Potency [10] | Potency [4] | Potency [6] | Potency [7] | Potency [12] | Potency [8] | Potency [9] | Potency [13]

ClC/C=C\CCl
inactive: Potency [1] | Potency [2] | Potency [3] | Potency [4] | Potency [5] | Potency [14] | Potency [11] | Potency [6] | Potency [7] | Potency [12] | Potency [8] | Potency [9] | Potency [13]

C=CC(C)(CCC=C(C)C)OC(=O)/C=C/c1ccccc1 (configuration not stated)
inactive: Potency [1] | Potency [2] | Potency [3] | Potency [10] | Potency [4] | Potency [6] | Potency [7] | Potency [8] | Potency [13]

CC1CCCCN1CCCOC(=O)c1ccc(OC2CCCCC2)cc1 (configuration not stated)
inactive: Potency [1] | Potency [2] | Potency [3] | Potency [4] | Potency [6] | Potency [12] | Potency [9] | Potency [13]
active: Potency [10] 11.9 µM

Cc1ccc(CCn2c3c(c4cc(Cl)ccc42)CN(C)CC3)cn1
inactive: Potency [1] | Potency [2] | Potency [3] | Potency [10] | Potency [4] | Potency [5] | Potency [6] | Potency [7] | Potency [12] | Potency [9] | Potency [13]
active: Potency [11] 16.9 µM

[O]=[Zr]
inactive: Potency [1] | Potency [2] | Potency [3] | Potency [4] | Potency [5] | Potency [11] | Potency [6] | Potency [12] | Potency [8] | Potency [13]
active: Potency [9] 39.8 µM

CCCCNc1c(C(=O)OCC)c(C)nc2c1cnn2CC
inactive: Potency [1] | Potency [2] | Potency [3] | Potency [10] | Potency [4] | Potency [5] | Potency [11] | Potency [6] | Potency [7] | Potency [12] | Potency [15] | Potency [16] | Potency [8] | Potency [9] | Potency [13]

CCN1CCN(c2cc(-c3ccc(F)cc3)c3c(n2)CCCCCC3)CC1
inactive: Potency [1] | Potency [2] | activity, negative = cytotoxicity [3] -5.78% [at 19 µM] | activity change, negative = inhibition [10] -6.23% [at 19 µM] | viability change, negative = cytotoxic [4] 3.9% [at 15.8 µM] | activation [5] 6.74% [at 15.8 µM] | activity change, negative = cytotoxicity [6] 0.574% [at 19 µM] | activity, negative = inhibition [7] 9.21% [at 19 µM] | Potency [12] | viability change, negative = cytotoxic [8] 0.165% [at 19 µM] | activity change, negative = inhibition [9] -0.963% [at 23.6 µM] | viability change, negative = cytotoxic [13] 4.47% [at 19 µM]

COC(=O)CC(C)CCC=C(C)C (configuration not stated)
inactive: Potency [1] | Potency [2] | Potency [3] | Potency [10] | Potency [4] | Potency [11] | Potency [6] | Potency [7] | Potency [8] | Potency [13]

CCCCCCCCCCCCCCCC
inactive: Potency [1] | Potency [2] | Potency [3] | Potency [4] | Potency [5] | Potency [11] | Potency [6] | Potency [7] | Potency [12] | Potency [8] | Potency [13]

O=C(c1ccccc1)c1cc(Cl)ccc1O
inactive: Potency [1] | Potency [2] | Potency [3] | Potency [10] | Potency [6] | Potency [7] | Potency [12] | Potency [8] | Potency [9] | Potency [13]
